# Measured values as given in the supplement of paper PMC8728848.
# Shown is part of a subset that was picked to be rich in the strongest signals.
# What was measured:
# Assay in all cases: glycan array binding signal (z-score within array); higher = stronger binding
# Settings in all cases: glycan notation: IUPAC condensed, linker removed
# [1] = target: Gal(b1-4)GlcNAc(b1-3)Gal(b1-4)GlcNAc(b1-2)[Gal(b1-4)GlcNAc(b1-3)Gal(b1-4)GlcNAc(b1-6)]Man(a1-6)[Gal(b1-4)GlcNAc(b1-3)Gal(b1-4)GlcNAc(b1-2)Man(a1-3)]Man(b1-4)GlcNAc(b1-4)GlcNAc
# Outline: (§1)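 Negative Z-scores can be read as non-binding. The Z-score is calculated within each array and then averaged across arrays of one protein sequence at different concentrations or buffers and across linkers. Arrays, 3228 in all, were curated from the Consortium for Functional Glycomics database and kept only where the protein sequence was available.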
# [2] = target: Gal(b1-4)GlcNAc(b1-3)Gal(b1-4)GlcNAc(b1-3)Gal(b1-4)GlcNAc(b1-2)Man(a1-3)[Gal(b1-4)GlcNAc(b1-3)Gal(b1-4)GlcNAc(b1-3)Gal(b1-4)GlcNAc(b1-2)Man(a1-6)]Man(b1-4)GlcNAc(b1-4)[Fuc(a1-6)]GlcNAc
# Outline: as §1
# [3] = target: Gal(b1-4)GlcNAc(b1-3)Gal(b1-4)GlcNAc(b1-3)Gal(b1-4)GlcNAc(b1-3)Gal(b1-4)GlcNAc(b1-2)Man(a1-3)[Gal(b1-4)GlcNAc(b1-3)Gal(b1-4)GlcNAc(b1-3)Gal(b1-4)GlcNAc(b1-3)Gal(b1-4)GlcNAc(b1-2)Man(a1-6)]Man(b1-4)GlcNAc(b1-4)[Fuc(a1-6)]GlcNAc
# Outline: as §1
# [4] = target: Gal(b1-4)GlcNAc(b1-3)Gal(b1-4)GlcNAc(b1-3)Gal(b1-4)GlcNAc(b1-3)Gal(b1-4)GlcNAc(b1-3)Gal(b1-4)GlcNAc(b1-2)[Gal(b1-4)GlcNAc(b1-3)Gal(b1-4)GlcNAc(b1-3)Gal(b1-4)GlcNAc(b1-3)Gal(b1-4)GlcNAc(b1-3)Gal(b1-4)GlcNAc(b1-6)]Man(a1-6)[Gal(b1-4)GlcNAc(b1-3)Gal(b1-4)GlcNAc(b1-3)Gal(b1-4)GlcNAc(b1-3)Gal(b1-4)GlcNAc(b1-3)Gal(b1-4)GlcNAc(b1-2)Man(a1-3)]Man(b1-4)GlcNAc(b1-4)[Fuc(a1-6)]GlcNAc
# Outline: as §1
# [5] = target: Gal(b1-4)GlcNAc(b1-3)Gal(b1-4)GlcNAc(b1-6)[Gal(b1-3)]GalNAc
# Outline: as §1
# GalNAc(b1-4)Gal(b1-4)Glc = target: GalNAc(b1-4)Gal(b1-4)Glc
# Outline: as §1
# GalNAc(b1-4)GlcNAc = target: GalNAc(b1-4)GlcNAc
# Outline: as §1
# [6] = target: GalNAc(b1-4)GlcNAc(b1-2)Man(a1-3)[GalNAc(b1-4)GlcNAc(b1-2)Man(a1-6)]Man(b1-4)GlcNAc(b1-4)GlcNAc
# Outline: as §1
# [7] = target: GalNAc3S(b1-4)[Fuc(a1-3)]GlcNAc
# Outline: as §1
# GalNAc6S(b1-4)GlcNAc = target: GalNAc6S(b1-4)GlcNAc
# Outline: as §1
# [8] = target: GlcA3S(b1-3)Gal(b1-4)GlcNAc(b1-2)Man
# Outline: as §1
# [9] = target: GlcNAc(a1-4)Gal(b1-4)GlcNAc(b1-3)Gal(b1-4)Glc
# Outline: as §1
# [10] = target: GlcNAc(b1-2)[GlcNAc(b1-4)]Man(a1-3)[GlcNAc(b1-2)Man(a1-6)]Man(b1-4)GlcNAc(b1-4)GlcNAc
# Outline: as §1
# [11] = target: GlcNAc(b1-3)Gal(b1-4)GlcNAc(b1-2)Man(a1-3)[GlcNAc(b1-3)Gal(b1-4)GlcNAc(b1-2)Man(a1-6)]Man(b1-4)GlcNAc(b1-4)[Fuc(a1-6)]GlcNAc
# Outline: as §1
# GlcNAc(b1-3)GalNAc = target: GlcNAc(b1-3)GalNAc
# Outline: as §1
# GlcNAc(b1-3)Man = target: GlcNAc(b1-3)Man
# Outline: as §1
# [12] = target: GlcNAc(b1-4)Gal(b1-4)GlcNAc
# Outline: as §1
# Man(a1-6)Man = target: Man(a1-6)Man
# Outline: as §1
# [13] = target: Neu5Ac(a2-3)Gal(b1-3)GalNAc
# Outline: as §1
# [14] = target: Neu5Ac(a2-3)Gal(b1-3)GlcNAc(b1-2)Man(a1-3)[Neu5Ac(a2-3)Gal(b1-3)GlcNAc(b1-2)Man(a1-6)]Man(b1-4)GlcNAc(b1-4)GlcNAc
# Outline: as §1
# [15] = target: Neu5Ac(a2-3)Gal(b1-3)GlcNAc(b1-3)GalNAc
# Outline: as §1
# [16] = target: Neu5Ac(a2-3)Gal(b1-3)[Fuc(a1-4)]GlcNAc(b1-3)Gal(b1-3)[Fuc(a1-4)]GlcNAc
# Outline: as §1
# [17] = target: Neu5Ac(a2-3)Gal(b1-3)[Neu5Ac(a2-6)]GlcNAc(b1-3)[Fuc(a1-3)[Gal(b1-4)]GlcNAc(b1-6)]Gal(b1-4)Glc
# Outline: as §1
# Neu5Ac(a2-3)Gal(b1-4)Glc = target: Neu5Ac(a2-3)Gal(b1-4)Glc
# Outline: as §1
# [18] = target: Neu5Ac(a2-3)Gal(b1-4)GlcNAc(b1-3)Gal(b1-4)GlcNAc(b1-3)Gal(b1-4)GlcNAc
# Outline: as §1
# [19] = target: Neu5Ac(a2-6)Gal(b1-3)GlcNAc(b1-3)[Gal(b1-4)GlcNAc(b1-6)]Gal(b1-4)Glc
# Outline: as §1
# [20] = target: Neu5Ac(a2-8)Neu5Ac(a2-3)Gal(b1-4)GlcNAc
# Outline: as §1
# [21] = target: Neu5Ac(a2-8)Neu5Ac(a2-8)Neu5Ac
# Outline: as §1
# [22] = target: Neu5Gc(a2-3)Gal(b1-4)GlcNAc
# Outline: as §1
# [23] = target: Neu5Gc(a2-6)Gal(b1-4)GlcNAc
# Outline: as §1
binder,measurement,setting,value
SabA (Helicobacter pylori) (protein) MGSSHHHHHHSSGLVPRGSHMENLYFQGEDNGFFVSAGYQIGEAVQMVKNTGELKNLNEKYEQLSQYLNQVASLKQSIQNANNIELVNSSLNYLKSFTNNNYNSTTQSPIFNAVQAVITSVLGFWSLYAGNYFTFFVGKKVGDSGQPASVQGNPPFKTIIENCSGIENCAMDQTTYDKMKKLAEDLQAAQTNSATKGNNLCALSGCAATDSTSNPPNSTVSNALNLAQQLMDLIANTKTAMMWKNIVISGVSNTSGAITSTNYPTQYAVFNNIKAMIPILQQAVTLSQSNHTLSASLQAQATGSQTNPKFAKDIYTFAQNQKQVISYAQDIFNLFNSIPAEQYKYLEKAYLKIPNAGSTPTNPYRQVVNLNQEVQTIKNNVSYYGNRVDAALSVARDVYNLKSNQAEIVTAYNDAKTLSEEISKLPHNQVNTKDIVTLPYDKNAPAAGQSNYQINPEQQSNLNQALAAMSNNPFKKVGMISSQNNNGA,glycan array binding signal (z-score),[1],2.39
same,glycan array binding signal (z-score),[2],-0.537
same,glycan array binding signal (z-score),[3],0.132
same,glycan array binding signal (z-score),[4],-0.103
same,glycan array binding signal (z-score),[5],-0.494
same,glycan array binding signal (z-score),GalNAc(b1-4)Gal(b1-4)Glc,1.6
same,glycan array binding signal (z-score),GalNAc(b1-4)GlcNAc,0.676
same,glycan array binding signal (z-score),[6],2.98
same,glycan array binding signal (z-score),[7],-0.298
same,glycan array binding signal (z-score),GalNAc6S(b1-4)GlcNAc,0.834
same,glycan array binding signal (z-score),[8],-0.867
same,glycan array binding signal (z-score),[9],-0.716
same,glycan array binding signal (z-score),[10],-0.287
same,glycan array binding signal (z-score),[11],0.826
same,glycan array binding signal (z-score),GlcNAc(b1-3)GalNAc,0.191
same,glycan array binding signal (z-score),GlcNAc(b1-3)Man,1.69
same,glycan array binding signal (z-score),[12],-0.173
same,glycan array binding signal (z-score),Man(a1-6)Man,-0.738
same,glycan array binding signal (z-score),[13],0.965
same,glycan array binding signal (z-score),[14],1.79
same,glycan array binding signal (z-score),[15],-0.131
same,glycan array binding signal (z-score),[16],0.27
same,glycan array binding signal (z-score),[17],-0.626
same,glycan array binding signal (z-score),Neu5Ac(a2-3)Gal(b1-4)Glc,2.88
same,glycan array binding signal (z-score),[18],0.051
same,glycan array binding signal (z-score),[19],-0.762
same,glycan array binding signal (z-score),[20],-0.714
same,glycan array binding signal (z-score),[21],-0.39
same,glycan array binding signal (z-score),[22],-0.614
same,glycan array binding signal (z-score),[23],0.779
